Shown are actives, neighbours in structure and some others; about 12% of the full set was active somewhere.
L3MBTL1 inh: qHTS Assay for the Inhibitors of L3MBTL1 | AlphaScreen L3MBTL1–H3K9me1 peptide binding | Potency, µM (top dose mostly 57.1 µM), for inactives: at the top dose activity, negative = inhibition, hits mostly inhibitors | 230,000 tested, 0.66% active; further: on the % scale 0 is the no-effect control and ±100 the full control effect; nearly all actives have a fitted effect of over 60% in size
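L3MBTL1 (50 nM) pre-complexed 30 min with biotinylated H3(1-15)K9me1 peptide (75 nM), then compounds added for 30 min at room temperature; AlphaScreen streptavidin donor/nickel chelate acceptor beads (10 ug/mL final) read after 30 min dark incubation.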
JMJD2A Tudor: qHTS Assay for Inhibitors of JMJD2A-Tudor Domain | Potency, µM (titrated, usually from 114 µM), for inactives: top-dose activity change, negative = inhibition, actives largely listed as inhibitors | 390,000 tested, 4.4% active | AID 504339, 2011 | AlphaScreen JMJD2A-Tudor / H3K4me3 peptide binding | Lysine-specific demethylase 4A (Homo sapiens), O75164; further: on the % scale 0 is the no-effect control and ±100 the full control effect; nearly all actives have a fitted effect of over 50% in size
HP1b chromo inh: HTS for Inhibitors of HP1-beta Chromodomain Interactions with Methylated Histone Tails. Chromobox protein homolog 1 (Homo sapiens), P83916. AlphaScreen HP1-beta / biotin-H3K9me3 peptide binding. Potency, µM (highest dose often 114 µM), for inactives: at the highest dose activity change, negative = inhibition, usual class: inhibitors. 390,000 tested, 0.56% active. AID 540317, 2011; further: nearly all actives have a fitted effect of over 70% in size
Target sequence (P83916 whole entry, looked up): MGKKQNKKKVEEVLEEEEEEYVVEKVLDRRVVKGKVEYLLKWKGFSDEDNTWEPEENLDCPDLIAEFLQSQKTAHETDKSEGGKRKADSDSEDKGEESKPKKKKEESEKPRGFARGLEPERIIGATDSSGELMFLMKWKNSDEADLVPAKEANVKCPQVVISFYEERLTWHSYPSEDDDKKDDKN
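Compound inhibition of the preformed complex between 50 nM HP1-beta and 50 nM biotinylated H3K9me3 peptide was read by AlphaScreen. Buffer was PBS pH 7.4 with 0.01% Tween-20. Incubations ran 30 min at room temperature, with 10 ug/mL donor/acceptor beads.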
G9a inh: qHTS Assay for Inhibitors of Histone Lysine Methyltransferase G9a; Histone-lysine N-methyltransferase EHMT2 (Homo sapiens), Q96KQ7; G9a H3K9 monomethylation, AlphaScreen, 2 h; Potency, µM (titrated, usually from 102 µM), for inactives: at the highest dose activity, negative = inhibition, most hits filed as inhibitors; 350,000 tested, 8.8% active; further: on the % scale 0 is the no-effect control and ±100 the full control effect; nearly all actives have a fitted effect of over 75% in size
Target sequence (Q96KQ7 913-1193 limits assumed): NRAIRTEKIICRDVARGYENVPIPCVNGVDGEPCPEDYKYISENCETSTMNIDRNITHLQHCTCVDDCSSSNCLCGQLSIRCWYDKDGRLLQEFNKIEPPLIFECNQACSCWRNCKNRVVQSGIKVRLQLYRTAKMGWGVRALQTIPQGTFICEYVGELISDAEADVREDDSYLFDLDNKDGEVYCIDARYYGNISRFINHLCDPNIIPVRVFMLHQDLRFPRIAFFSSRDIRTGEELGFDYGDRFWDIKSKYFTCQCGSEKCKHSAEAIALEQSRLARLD
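G9a (20 nM) preincubated 15 min RT with compounds, then 500 nM biotinylated H3K9 peptide and 20 uM SAM added; 2 h RT reaction. Monomethyl-H3K9 product detected by AlphaScreen with anti-H3K9me1 antibody, streptavidin donor and anti-rabbit IgG acceptor beads.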
Sfp inh: qHTS Assay for Inhibitors of Bacillus subtilis Sfp phosphopantetheinyl transferase (PPTase); 4'-phosphopantetheinyl transferase ffp (Bacillus subtilis), Q9F4F7; 310,000 tested, 3.5% active; Biochemical Sfp PPTase activity, qHTS; AID 1490, 2009; Potency, µM, without a hit: largest response in the series, negative = inhibition, usual class: inhibitors;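 further: the enzyme is Sfp with the accession as filed and its product quenches rhodamine fluorescence; 0% = enzyme reaction without inhibitor and -100% = no enzyme wells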
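Compounds were incubated with enzyme (final 15 nM) for 15 min at room temperature before substrate addition started the reaction. Fluorescence at 525 nm excitation, 598 nm emission was recorded immediately and after 30 minutes.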
BAZ2B inh: qHTS Assay for Inhibitors of BAZ2B; Bromodomain adjacent to zinc finger domain protein 2B (Homo sapiens), Q9UIF8; AlphaScreen BAZ2B-H3K14Ac peptide displacement; Potency, µM (doses to about 114 µM), inactives show at the highest dose activity change, negative = inhibition, hits mostly inhibitors; 360,000 tested, 4.4% active; further: on the % scale 0 is the no-effect control and ±100 the full control effect; nearly all actives have a fitted effect of over 60% in size
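AlphaScreen luminescence quantifies BAZ2B engagement of H3K14Ac peptide; the protein and biotinylated peptide are both at 50 nM final, buffer PBS pH 7.4 with 0.01% Tween-20, all steps at room temperature.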
Active calls of the source: *; u = inconclusive; x = no result given; ! = not confirmed by another sample; [ ] = another dose, or the depositor's remark. The call rests on the fitted dose curve; in most records, active means well fitted curve in the direction sought with a large enough effect; inconclusive means small, poorly fitted or top-dose-only effect, or another doubt; inactive means no such curve, though single readings can be large; an effect the other way counts as inactive or inconclusive. Potency means the concentration at half of the fitted maximal effect.

SMILES	L3MBTL1 inh	JMJD2A Tudor	HP1b chromo inh	G9a inh	Sfp inh	BAZ2B inh
CCc1c(C)sc(NC(=O)c2cc(C)on2)c1C#N	2.0%	-9.3%	4.7%	x	-5.1%	1.6%
COc1cc(CNc2ccc(O)cc2)cc(Br)c1OCc1ccccc1	-26.3%	44.7µM*	u	25.1µM*	22.4µM*	39.8µM*
COc1ccc(O[C@H]2C=C[C@@H](c3ccccc3)O[C@@H]2COC(=O)CCC(C)=NO[C@@H]2O[C@H](COC(C)=O)[C@@H](OC(C)=O)[C@H](OC(C)=O)[C@H]2OC(C)=O)cc1	-11.1%	x	x	50.1µM*	-2.2%	-13.0%
CCc1ccc(C2CC(=O)Nc3c2c(=O)n(C)c2ncnn32)cc1 (stereo not given)	x	1.9%	7.5%	-21.7%[59 µM]	x	-16.2%
O=c1cc(-c2cccc(O)c2O)oc2ccccc12	x	x	x	x	79.4µM*	x
CN1CCc2c(sc3c2C(=O)NC(c2cccs2)N3)C1 (stereo not given)	-2.9%	u	-18.4%	u	-0.1%	-20.2%
Cc1ccc(-n2ncc(C(=O)N3CCCCC3)c2C2CCN(C(=O)OC(C)(C)C)CC2)c(C)c1	x	-15.5%	7.2%	-17.2%[59 µM]	x	1.6%[57.1 µM]
COc1ccc(NC(=O)N/C=C/c2ccc(Cl)cc2)cc1	1.0%	-21.8%	-3.0%	20µM*	12.4%	-25.5%
CN(C)/C=C1/Sc2ccccc2C1=O	-2.4%	-19.8%	5.9%	-21.0%[59 µM]	8.7%	u
O=C(NC1C(=O)NNC1c1ccccc1)c1ccc(F)cc1 (stereo not given)	-3.0%	-11.8%	38.5%	-19.5%[59 µM]	4.1%	5.3%
COc1cccc(NC(=O)CN(C)C(=O)c2ccc(Cl)c(S(=O)(=O)N3CCCCCC3)c2)c1	-7.2%	-21.8%	-1.4%	70.8µM*	x	10.5%
C=CCNC(=S)N/N=C(\C)c1cccnc1	-4.3%[2.29 µM]	-11.2%	37.3%	-5.4%	15.8µM*	-38.4%
CCOc1ccccc1CNC(=O)CN1C(=O)CCc2cc(S(=O)(=O)N3CCCCC3)ccc21	x	-2.0%	36.2%	32.5%[59 µM]	x	-28.2%
COc1ccc(NC(=O)CN2CCN(CC(=O)Nc3ccccc3Cl)CC2)cc1	3.0%	-14.3%	39.6%	x	1.8%	-7.3%
C=CCn1c(SCc2nc3sc(C(=O)O)c(C)c3c(=O)[nH]2)nnc1-c1ccccc1	-18.7%	25.1µM*	30.3%	u	11.8%	u
Cc1ccc2c(c1)c1c(c(=O)n(Cc3ccccc3)c(=O)n1CC(=O)NCc1ccccc1Cl)n2C	x	1.4%	48.0%	2.0%[59 µM]	x	1.6%
COC(=O)CCN1CCN(S(=O)(=O)c2ccccc2Br)CC1	5.1%	0.794µM*	u	3.55µM*	u	20µM*
COc1ccc(C(=O)Nc2nc3c(s2)Cc2cc(OC)ccc2-3)cc1	-23.6%	-17.9%	-4.2%	44.7µM*	79.4µM*	-15.0%
COc1ccc(C2C(C#N)=C(N)Oc3n[nH]c(C)c32)cc1Cn1nc(C)c([N+](=O)[O-])c1C (stereo not given)	u	-30.4%	8.0%	10µM*	-10.2%	-8.3%
COc1cc([N+](=O)[O-])ccc1N1C(=O)C2C3C=CC(C4CC34)C2C1=O (stereo not given)	13.7%	-12.2%[57.1 µM]	19.6%	39.8µM*	6.3%	-27.4%
COc1cc(OC)c(NC(=O)N2CCSc3ccccc32)cc1Cl	x	-27.1%	15.7%	u	x	u
O=C(N/N=C/c1cccc(F)c1)c1cc(-c2ccco2)nc2ccccc12	5.62µM*	u	28.2µM*	u	-4.6%	6.31µM*
COc1ccc(/C=C/C(=O)Nc2cc(S(=O)(=O)N3CCOCC3)ccc2N2CCCC2)cc1OC	-8.3%	-28.4%	-9.2%	-27.8%	14.9%	u
O=C(NCC(c1cccnc1)N1CCN(Cc2ccccc2)CC1)C(=O)Nc1cccc(F)c1 (stereo not given)	x	-8.2%	37.2%	-11.1%[59 µM]	x	-3.9%
CCOC(=O)C1=C(CSc2nc3c(cc2C#N)CN(C)CC3)OC(N)=C(C#N)C1c1ccc(F)cc1 (stereo not given)	x	u	-6.6%	39.8µM*	56.2µM*	u
SMILES	L3MBTL1 inh	JMJD2A Tudor	HP1b chromo inh	G9a inh	Sfp inh	BAZ2B inh
Cc1ccc2nc(-c3ccc(O)cc3)c(Nc3ccc4c(c3)OCCO4)n2c1	-6.8%	-12.0%	41.9%	8.91µM*	12.6%	-12.6%
O=C(NC(=S)NCCCN1CCOCC1)c1ccco1	x	-7.6%	23.8%	39.8µM*	-17.1%	-17.7%
O=C(NC1=NCCS1)C1CCN(S(=O)(=O)c2cc([N+](=O)[O-])ccc2Cl)CC1	-93.7%	u	u	x	x	x
CC(=O)c1cccc(Nc2nc(-c3sc(C)nc3C)cs2)c1	x	-21.1%	-2.5%	1.7%	-4.9%	-22.3%
COC(=O)c1ccc(NC(=S)NC(=O)c2cccnc2)cc1	-2.5%	-3.5%	19.4%	x	89.1µM*	-13.0%
Cc1ccc2occ(CC(=O)Nc3ccc(S(=O)(=O)N4CCC(C)CC4)cc3)c2c1	x	-27.8%	10.7%	u	x	-13.1%
C#CC[N+]1(CC#Cc2ccccc2)CCCCC1	x	-1.4%	48.3%	19.2%[59 µM]	19.6%	-5.1%
COc1cccc(C2C(C#N)=C(N)N(N(C)C)C3=C2C(=O)CCC3)c1 (stereo not given)	x	-16.0%	34.6%	-3.4%	-3.9%	3.2%
CCCN1C(=O)/C(=C2\SC(N3CCCCC3)=NC2=O)c2ccccc21	u	39.8µM*	-70.3%	22.4µM*	u	15.8µM*
CC1(C)Cc2nc3sc(C(=O)NCCCO)c(N)c3cc2CS1	-10.5%	-24.0%	19.3%	25.1µM*	39.8µM*	u
COc1cccc(-n2nnc(-c3nc(-c4ccccc4F)no3)c2C)c1	x	-11.7%	6.2%	-0.3%[59 µM]	x	13.7%
Fc1ccc(-[n+]2nc(Nc3ccccc3)sc2-c2ccc(OCc3ccccc3)cc2)cc1	-10.0%	89.1µM*	12.3%	x	-18.7%	u
Cn1c(C(O)C(O)c2ccccc2)nc2ccccc21 (stereo not given)	-1.9%	-6.9%	37.3%	3.3%	2.3%	-3.2%
Cc1ccccc1-c1csc2ncnc(Sc3nnnn3C)c12	x	-8.9%	x	x	x	x
CC1CCC(=NNc2ccc(C(F)(F)F)cc2[N+](=O)[O-])CC1 (stereo not given)	-5.5%	39.8µM*	u	3.55µM*	-2.2%	10µM*
NS(=O)(=O)c1ccc(Nc2nc(-c3ccc4ccccc4c3)cs2)cc1	x	u	-6.8%	35.5µM*	4.3%	-5.4%
CCCCn1c(=N)n(CC(=O)c2ccc([N+](=O)[O-])cc2)c2ccccc21	-18.6%	x	x	39.8µM*	56.2µM*	-31.5%
COc1cccc(NC(C)C(=O)N2CC(C)OC(C)C2)c1 (stereo not given)	-2.9%	40.5%	12.3%	x	2.1%	1.9%

Screens: PubChem BioAssay, National Center for Advancing Translational Sciences (NCATS)
